Consider 54 molecules from PubChem BioAssay AID1259349 (Broad Institute, 2017).

Molecules are shown by their SMILES. Several values for one entry are separate records, joined by “and”; a condition that tells them apart may be missing. Identical values can stand only once. In all, about 17,000 compounds went through this assay and about 1,100 (6.5%) were called active. The sample holds actives, similar compounds and a random draw of the others, so the mix is not that of the screen.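 How the source made its calls: active means z-score of -3 or lower, meaning strong loss of probe binding signal; inactive means the rest.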 Where a structure was tested more than once in an assay, its records may differ in their call.

For this test, the target named is Insulin-degrading enzyme (Homo sapiens) (UniProt P14735). Put plainly: exo-site inhibitors of human IDE, primary screen, biochemical, fluorescence anisotropy, probe displacement (AID 1259349).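 Further: His-tagged human IDE residues 42-1019 made in E. coli with 30 nM FL-6b probe.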 As to conditions: purified IDE, FL-6b probe fluorescence polarization; at 20 µM; stronger effect = lower value. A general note: Polarisation of emitted light reports the rotation of a fluorescent probe.
Insulin-degrading enzyme (Homo sapiens), sequence (P14735 42-1019 limits assumed): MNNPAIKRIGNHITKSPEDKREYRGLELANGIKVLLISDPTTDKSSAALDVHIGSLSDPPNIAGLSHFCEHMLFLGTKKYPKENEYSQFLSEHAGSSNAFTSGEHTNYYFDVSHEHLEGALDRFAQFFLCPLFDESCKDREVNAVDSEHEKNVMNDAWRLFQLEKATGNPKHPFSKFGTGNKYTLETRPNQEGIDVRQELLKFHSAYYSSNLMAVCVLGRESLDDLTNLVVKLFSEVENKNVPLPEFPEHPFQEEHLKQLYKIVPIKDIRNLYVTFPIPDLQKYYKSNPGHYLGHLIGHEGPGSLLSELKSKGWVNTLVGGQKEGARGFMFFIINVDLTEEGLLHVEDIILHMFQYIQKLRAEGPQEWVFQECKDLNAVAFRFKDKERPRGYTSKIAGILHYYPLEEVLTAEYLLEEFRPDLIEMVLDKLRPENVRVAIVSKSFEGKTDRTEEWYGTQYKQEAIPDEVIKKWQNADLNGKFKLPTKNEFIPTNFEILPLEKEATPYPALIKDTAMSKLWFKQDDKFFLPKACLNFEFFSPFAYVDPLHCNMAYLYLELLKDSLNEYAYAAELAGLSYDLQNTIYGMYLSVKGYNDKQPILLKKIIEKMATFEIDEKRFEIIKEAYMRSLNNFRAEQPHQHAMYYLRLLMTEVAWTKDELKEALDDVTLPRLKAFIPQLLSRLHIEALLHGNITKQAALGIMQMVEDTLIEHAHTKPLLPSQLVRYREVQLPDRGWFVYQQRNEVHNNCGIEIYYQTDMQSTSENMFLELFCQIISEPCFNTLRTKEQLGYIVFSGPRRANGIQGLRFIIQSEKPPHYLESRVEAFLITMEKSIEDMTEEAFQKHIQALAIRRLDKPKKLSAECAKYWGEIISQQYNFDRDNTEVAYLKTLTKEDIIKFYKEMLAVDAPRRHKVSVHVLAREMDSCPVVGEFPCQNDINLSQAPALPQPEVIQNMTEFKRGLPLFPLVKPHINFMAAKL
As for `O=C(C[C@H]1CC[C@@H]2NC[C@H](O)COC[C@H]2O1)NCCN1CCCCC1`, the z-score was -0.195 (inactive).
`COc1cccc(-c2ccc([C@@H]3[C@H]4CN(C(=O)c5cccnc5)CC(=O)N4[C@H]3CO)cc2)c1`: the z-score was -6.37 (active).
As to `C[C@@H]1CC(=O)N[C@H](c2ccccc2)C/C=C\C[C@H](c2ccccc2)NC1=O`, the z-score was 1.16 (inactive).
Then `Cc1ccccc1-c1ccc(C2[C@@H]3CN(C(=O)C4CCCCC4)C[C@H]2N3)cc1` (some centres undefined), with 1.9 (inactive) and -13.9 (active); and `Cc1cccc(-c2ccc(C3[C@H]4CNC[C@@H]3N4S(=O)(=O)c3ccccc3F)cc2)c1` (some centres undefined), with 5.33 (inactive) and 3.85 (inactive).
`CCCC#Cc1ccc([C@H]2[C@@H](CO)N3C(=O)CN(C(=O)c4ccncc4)C[C@@H]23)cc1`: the z-score is 3.16 (inactive).
`O=C(c1ccccn1)N1CC2(C1)[C@@H](c1ccccc1)[C@@H](CO)N2C(=O)C1CCCCC1`: the z-score was -4.56 (active).
The same measure for `COc1ccc2c3c(n(C)c2c1)[C@@H](CO)N(Cc1ccccc1F)CC31CCN(C(=O)C2CCOCC2)CC1`: -2.72 (inactive).
Then `CC(C)CC#Cc1ccc([C@H]2[C@H]3CN(C(=O)CN4CCOCC4)CC(=O)N3[C@H]2CO)cc1`, with 4.32 (inactive); and `CCS(=O)(=O)N1[C@H](C#N)[C@H](c2ccc(-c3cccc(F)c3)cc2)[C@@H]1CO`, with 0.519 (inactive); and `O=C(c1cccc(F)c1)N1CCCCN2[C@H](CO)[C@@H](c3ccc(-c4cncnc4)cc3)[C@H]2C1`, with 1.13 (inactive).
Then `COCC(=O)N1CC2(C1)CN(Cc1ccccc1F)[C@@H](CO)c1[nH]c3cc(OC)ccc3c12`, with -1.64 (inactive); and `COc1ccc(CN(C)C[C@@H]2Oc3ccc(NC(=O)Nc4ccc5c(c4)OCO5)cc3CC(=O)N([C@H](C)CO)C[C@H]2C)cc1`, with 1.72 (inactive).
Take `Cc1ccc(-c2ccc(C3[C@H]4CNC[C@@H]3N4S(=O)(=O)c3ccccc3C)cc2)cc1` (some centres undefined): the z-score was 1.05 (inactive) and 2.8 (inactive).
For the molecule `Cc1ccc(-c2ccc([C@H]3[C@H](CO)N4CCCCN(Cc5cncnc5)C[C@@H]34)cc2)cc1`, the z-score was 3.25 (inactive).
Then `O=C(c1ccncc1)N1CCCCN2[C@H](CO)[C@H](c3ccc(-c4ccccc4)cc3)[C@H]2C1`, with -4.53 (active); and `O=C(C1CCCCC1)N1CC(=O)N2[C@H](CO)[C@H](c3ccc(-c4ccccc4F)cc3)[C@H]2C1`, with -2.1 (inactive).
The same measure for `CN(C)C(=O)c1ccc(-c2ccc([C@H]3[C@H](CO)N4CCCCN(S(C)(=O)=O)C[C@@H]34)cc2)cc1`: 4.37 (inactive); for `CN(C)CC#Cc1ccc([C@H]2[C@H](CO)N3CCCCN(CC4CC4)C[C@@H]23)cc1`: 3 (inactive); for `CCCNC(=O)C[C@@H]1CC[C@H]2[C@@H](COC[C@H](O)CN2C(=O)Nc2ccc(Cl)c(Cl)c2)O1`: -0.531 (inactive).
Then `Cn1cnc(S(=O)(=O)N2CCCCN3[C@H](CO)[C@@H](c4ccc(-c5ccc(F)cc5)cc4)[C@@H]3C2)c1`, with 3.91 (inactive); and `N#C[C@@H]1N[C@H](CO)[C@@H]1c1ccc(/C=C/c2ccccc2)cc1`, with 0.0442 (inactive); and `COc1ccc2c3c([nH]c2c1)[C@H](CO)N(Cc1nccs1)CC31CCN(Cc2cccnc2)CC1`, with -0.878 (inactive).
Turning to `COc1ccc2c3c([nH]c2c1)[C@H](CO)N(C(=O)Nc1ccc(F)cc1)CC31CCN(CC2CCOCC2)CC1`, the z-score is -0.0173 (inactive).
Then `C[C@@H]1CN([C@H](C)CO)C(=O)Cc2cc(N(C)C)ccc2O[C@H]1CN(C)C(=O)NC1CCCCC1`, with -0.478 (inactive).
For the molecule `COc1ccc(-c2ccccc2[C@H]2[C@@H](CO)N(C(=O)c3cccnc3)[C@H]2C#N)cc1`, the z-score was 0.00658 (inactive).
Then `Cc1cccc(-c2ccc([C@H]3[C@H](CO)N4CCCCN(S(=O)(=O)c5cn(C)cn5)C[C@@H]34)cc2)c1`, with -4.09 (active); and `Cn1cnc(S(=O)(=O)N2C[C@@H]3N[C@H](C2)C3c2ccc(/C=C/c3ccccc3)cc2)c1` (some centres undefined), with -1.85 (inactive) and -5.13 (active); and `O=C(Cc1ccccn1)N1CC(=O)N2[C@H](C1)[C@@H](c1ccc(-c3ccccc3)cc1)[C@@H]2CO`, with -6.31 (active).
For the molecule `COCC(=O)N1CCCCN2[C@H](CO)[C@H](c3ccc(-c4ccc(OC)cc4)cc3)[C@H]2C1`, the z-score was -1.33 (inactive).
For `CO[C@H]1CN(C)C(=O)c2cc(NC(=O)C3CC3)ccc2OC[C@@H](C)N(Cc2cc(F)ccc2F)C[C@H]1C`, the z-score was -1.43 (inactive).
For the molecule `COc1ccc2c3c([nH]c2c1)[C@H](CO)N(C(C)=O)CC31CN(S(=O)(=O)c2cccs2)C1`, the z-score is 0.716 (inactive).
The same measure for `CCCNC(=O)N1[C@H](CNC(=O)c2cccc(F)c2)[C@H](c2ccccc2)[C@@H]1CO`: 1.46 (inactive).
Then `CCNC(=O)c1cc2c(c(-c3cccc(-c4cncnc4)c3)n1)[C@H](CCO)N(C(C)=O)C2`, with -0.344 (inactive); and `C[C@@H]1CN([C@H](C)CO)C(=O)c2cc(NC(=O)Cc3ccccc3)ccc2O[C@@H](C)CCCCO[C@@H]1CN(C)Cc1ccncc1`, with -1.57 (inactive); and `C[C@@H](NC(=O)C[C@H]1CC[C@H]2[C@H](COc3ccc(NS(=O)(=O)c4ccc(Cl)cc4)cc3C(=O)N2C)O1)c1ccccc1`, with 0.297 (inactive).
The same measure for `N#C[C@H]1N[C@H](CO)[C@@H]1c1ccc(C#Cc2ccccc2F)cc1`: 0.0442 (inactive); for `COc1ccccc1C#Cc1ccc([C@@H]2[C@@H](CO)N3CCCCN(S(C)(=O)=O)C[C@@H]23)cc1`: -10.2 (active); for `N#C[C@@H]1[C@@H](c2ccc(-c3ccccc3)cc2)[C@@H](CO)N1C(=O)Cc1ccccc1`: 1.8 (inactive).
Turning to `O=C(C1CCOCC1)N1CC(=O)N2[C@H](CO)[C@H](c3ccc(C#Cc4cccc(F)c4)cc3)[C@H]2C1`, the z-score was -19.3 (active).
Then `COc1cccc(-c2ccc(C3[C@H]4CNC[C@@H]3N4C(=O)Nc3ccc(F)cc3)cc2)c1` (some centres undefined), with -0.759 (inactive) and -1.81 (inactive).
Then `CCCNC(=O)N1[C@@H]2CNC[C@H]1C2c1ccc(-c2ccccc2)cc1` (some centres undefined), with 0.774 (inactive) and 1.73 (inactive).
Then `O=S(=O)(c1ccccc1F)N1[C@@H]2CNC[C@H]1C2c1ccc(-c2cncnc2)cc1` (some centres undefined), with 2.04 (inactive); and `CO[C@H](CN(C)C(=O)c1cnccn1)[C@@H](C)CN([C@@H](C)CO)S(=O)(=O)c1ccccc1`, with 1.89 (inactive).
As for `CNC[C@@H]1OCCCC[C@H](C)Oc2ccc(NC(=O)Nc3ccc(OC)cc3)cc2C(=O)N([C@H](C)CO)C[C@@H]1C`, the z-score was 1.03 (inactive).
Then `CCc1sc(N2[C@@H](C#N)[C@@H](c3ccccc3-c3ccccc3)[C@@H]2CO)nc1C`, with 1.04 (inactive).
Then `COc1ccccc1C#Cc1ccc([C@@H]2[C@H](CO)N3CCCCN(CCC(F)(F)F)C[C@@H]23)cc1`, with -8.07 (active); and `Cc1ccc(S(=O)(=O)Nc2ccc3c(c2)C(=O)N([C@H](C)CO)C[C@@H](C)[C@H](CN(C)S(=O)(=O)c2cccs2)OCCCC[C@@H](C)O3)cc1`, with -0.652 (inactive).
Consider `CCS(=O)(=O)NCC[C@H]1CC[C@@H](NC(=O)Nc2cc(Cl)cc(Cl)c2)[C@@H](CO)O1`, for which the z-score was 2.83 (inactive).
Then `COc1ccccc1NC(=O)N1[C@@H]2CNC[C@H]1C2c1ccc(-c2ccccc2C)cc1` (some centres undefined), with -4.4 (active); and `O=C(C1CC1)N1CCCCN2[C@H](C1)[C@@H](c1ccc(-c3cccc(F)c3)cc1)[C@@H]2CO`, with -3.66 (active); and `C/C=C/c1ccc([C@H]2[C@@H](CNC(=O)NC(C)C)N(C(=O)C3CCC3)[C@H]2CO)cc1`, with 1.01 (inactive).
Consider `O=C(Nc1ccc(C(F)(F)F)cc1)N1[C@@H]2CNC[C@H]1C2c1ccc(-c2ccncc2)cc1` (some centres undefined), for which the z-score is 3.1 (inactive) and 5.44 (inactive).
Regarding `CC(C)C#Cc1ccc([C@H]2[C@H](CO)N3CCCCN(C(=O)NC(C)C)C[C@@H]23)cc1`, the z-score is 0.103 (inactive).
